In PubChem BioAssay (NCATS):
“And” between values parts separate entries of the source, which are not always exact repeats. Equal values may be shown once. Results filed as inconclusive are left out. The source made the active and inactive calls. Calls come from the whole dose curve; as a rule, active = well fitted curve in the direction sought with a large enough effect; inconclusive = small, poorly fitted or top-dose-only effect, or another doubt; inactive = no such curve, though single readings can be large; an effect the other way counts as inactive or inconclusive.

Experiments:
[1] = target: Cellular tumor antigen p53 (Homo sapiens) (UniProt P04637); assay: Primary qHTS for small molecule compounds that upregulate eGFP-tagged delta133p53alpha (in N-terminal) cells. (AID 2060322); details: NCI-H358 eGFP-delta133p53alpha fluorescence, 24 h; activation: hits give high values;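 note: cells pre-induced with doxycycline then dosed without doxycycline; 0% = DMSO vehicle and 100% = reference activator; nearly all actives have a fitted effect of over 75% in size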
Cellular tumor antigen p53 (Homo sapiens), sequence (P04637 whole entry, looked up): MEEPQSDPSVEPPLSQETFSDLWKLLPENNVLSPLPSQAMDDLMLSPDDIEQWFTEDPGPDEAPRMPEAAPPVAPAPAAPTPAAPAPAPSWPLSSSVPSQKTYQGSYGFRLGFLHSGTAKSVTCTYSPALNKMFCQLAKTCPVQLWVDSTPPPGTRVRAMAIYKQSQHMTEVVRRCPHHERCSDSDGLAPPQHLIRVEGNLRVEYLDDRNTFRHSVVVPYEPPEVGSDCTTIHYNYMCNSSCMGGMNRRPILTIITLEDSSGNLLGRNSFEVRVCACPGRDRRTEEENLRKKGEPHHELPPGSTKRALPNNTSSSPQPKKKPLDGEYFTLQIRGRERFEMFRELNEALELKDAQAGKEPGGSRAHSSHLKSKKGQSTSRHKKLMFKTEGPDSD
In short: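 NCI-H358 cells pre-induced 24 h with 10 ng/ml doxycycline for eGFP-delta133p53alpha, plated dox-free and exposed 24 h at 37C to titrated compounds. Fixed, Hoechst-stained; gated GFP peak intensity by laser scanning cytometry, normalized to DMSO (0%) and 57.5 uM 5-azacytidine (100%).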

[2] = target: Aldehyde dehydrogenase, mitochondrial (Homo sapiens) (UniProt P05091); assay: qHTS for Inhibitors of the Aldehyde Dehydrogenase Family (ALDH2) Primary screen (AID 2061308); details: ALDH2 enzyme inhibition qHTS, 1536-well; series mostly up to 56 µM;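 note: plate controls were vehicle for no effect and reference inhibitor for full effect; nearly all actives have a fitted effect of over 55% in size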
[3] = target: Retinaldehyde dehydrogenase 3 (Homo sapiens) (UniProt P47895); assay: qHTS for Inhibitors of the Aldehyde Dehydrogenase Family (ALDH1A3) Validation screen (AID 2061312); details: ALDH1A3 enzyme inhibition qHTS validation, fluorescence; series mostly up to 84.7 µM; note: % is set by controls: 0 for no effect and ±100 for the full control effect; nearly all actives have a fitted effect of over 45% in size
[4] = target: Retinaldehyde dehydrogenase 3 (Homo sapiens) (UniProt P47895); assay: qHTS for Inhibitors of the Aldehyde Dehydrogenase Family (ALDH1A3) Primary screen (AID 2061315); details: ALDH inhibition qHTS; series mostly up to 56 µM;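 note: plate controls were DMSO vehicle for no effect and reference inhibitor for full effect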

O=C(c1cc2c(cc1F)OC(c1ccc(F)cc1)(c1ccc(Cl)cc1Cl)O2)N1CCOCC1 (stereo not given)
inactive: activation [1] -4.3% | Potency [2] | Potency [3] | Potency [4]

CC(C)c1c(NC(=O)Nc2ccc(Cl)cc2)c(=O)n(-c2ccccc2)n1C
inactive: activation [1] 9.07% | Potency [2] | Potency [3] | Potency [4]

C/C(=C\C(=O)OCCCCCCCCC(=O)O)C[C@@H]1OC[C@H](C[C@@H]2O[C@H]2[C@@H](C)[C@H](C)O)[C@@H](O)[C@H]1O
inactive: activation [1] -7.64% | Potency [2] | Potency [3] | Potency [4]

Cc1c(C2=CCN(C(=O)N(C)C(C)C)CC2)nnn1-c1cccnc1F
inactive: activation [1] -9.55% | Potency [2] | Potency [3] | Potency [4]

O=C(O)c1cc(N(Cc2ccc(C3CCCCC3)cc2)C(=O)c2ccc(Oc3ccccc3)cc2)ccc1O
inactive: activation [1] -2.86% | Potency [2] | Potency [3] | Potency [4]

CC(C)C(=O)Oc1ccc(CO)cc1[C@H](CCN(C(C)C)C(C)C)c1ccccc1
inactive: activation [1] 16.6% and 0.955% | Potency [2] | Potency [3] | Potency [4]

C#CCN(Cc1cc2c(=O)[nH]c(C)nc2cc1Br)c1ccc(C(=O)NCc2cccnc2)cc1
inactive: activation [1] -5.73% | Potency [2] | Potency [3] | Potency [4]

NC(=O)c1cccc2cn(-c3ccc(C4CCCNC4)cc3)nc12 (stereo not given)
inactive: activation [1] 26.7% | Potency [2] | Potency [3] | Potency [4]

Cc1oc(S(=O)(=O)N2CCCCC2)cc1NC(=O)Nc1ccccc1
inactive: activation [1] 0.955% | Potency [2] | Potency [3] | Potency [4]

CC1(C)CC(=O)N(CCCCN2CCN(c3ncccn3)CC2)C(=O)C1
inactive: activation [1] -2.86% | Potency [2] | Potency [3] | Potency [4]
